The full list was thinned out, with hits kept by preference.
HT1080NT lethal: kills 2HG-producing HT-1080-NT fibrosarcoma cells. HT-1080-NT fibrosarcoma viability, CellTiter-Glo ATP luminescence, 48 h. Potency, µM (titrated, usually from 46.1 µM), actives largely listed as cytotoxic. 1.6% of 360,000 active. AID 686970;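 note: NT is the 2HG producing partner of a matched IDH1 knockdown line; nearly all actives have a fitted effect of over 55% in size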
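Viability by CellTiter-Glo luminescence after 48 h compound exposure at 37C of HT-1080-NT cells (750/well, RPMI, 5% FBS). % activity scaled between DMSO wells and medium-only wells, then curve-fitted and categorized by curve class.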
12-LOX inh: blocks human arachidonate 12S-lipoxygenase; P18054; purified 12hLO, xylenol orange hydroperoxide absorbance; Potency, µM (top dose mostly 108 µM), most hits filed as inhibitors; 1.1% of 580,000 active
Target sequence (P18054 whole entry, looked up): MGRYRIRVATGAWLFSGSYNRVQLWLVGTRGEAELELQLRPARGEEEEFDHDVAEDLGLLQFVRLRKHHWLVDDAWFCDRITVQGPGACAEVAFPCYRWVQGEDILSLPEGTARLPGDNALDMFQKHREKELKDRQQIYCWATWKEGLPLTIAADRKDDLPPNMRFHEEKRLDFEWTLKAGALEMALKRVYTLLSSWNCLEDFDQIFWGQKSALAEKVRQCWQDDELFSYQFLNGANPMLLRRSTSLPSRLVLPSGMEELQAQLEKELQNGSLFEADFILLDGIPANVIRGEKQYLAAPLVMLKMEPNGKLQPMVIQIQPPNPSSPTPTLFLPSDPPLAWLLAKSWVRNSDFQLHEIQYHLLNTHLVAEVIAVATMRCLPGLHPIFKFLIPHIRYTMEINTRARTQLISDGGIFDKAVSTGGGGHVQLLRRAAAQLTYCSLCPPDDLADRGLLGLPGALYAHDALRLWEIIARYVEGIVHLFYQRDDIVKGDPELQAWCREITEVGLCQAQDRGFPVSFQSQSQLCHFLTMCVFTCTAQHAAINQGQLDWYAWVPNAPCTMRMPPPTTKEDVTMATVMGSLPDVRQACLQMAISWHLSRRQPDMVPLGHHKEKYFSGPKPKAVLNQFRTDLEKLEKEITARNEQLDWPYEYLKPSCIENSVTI
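Purified human 12hLO (150 nM final) in 25 mM Hepes, 0.01% Triton X-100, pH 7.0 was preincubated 15 min at room temperature with compound. Then 40 uM arachidonic acid was added, 30 min. Hydroperoxide was read by Fe-XO absorbance ratio 573/405 nm.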
TDP1 cell noCPT: qHTS for Inhibitors of human tyrosyl-DNA phosphodiesterase 1 (TDP1): qHTS in cells in absence of CPT. DT40 Tdp1-/- hTDP1 cells, no CPT, ATP luminescence, 48 h. 15% of 420,000 active. Potency, µM (top dose mostly 46.2 µM), hits mostly inhibitors; note: nearly all actives have a fitted effect of over 55% in size
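DT40 Tdp1-/-;hTDP1 cells, no CPT (DMSO vehicle only), 400 cells/well; compounds pin-transferred; ≥48 hr, 37 °C; CellTiter-Glo 30 min RT dark, luminescence read.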
TDP1 cell CPT: DT40-hTDP1 cell growth loss with CPT; chicken DT40 Tdp1-/-;hTDP1 cells + 20 nM CPT, ATP luminescence, 48 h; Potency, µM (doses to about 46.2 µM), most hits filed as inhibitors; 12% of 420,000 active; note: nearly all actives have a fitted effect of over 55% in size
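Chicken DT40 Tdp1-/- cells stably complemented with human TDP1 were seeded at 400 cells/well in medium containing 20 nM camptothecin, exposed to pin-transferred compounds, and grown at 37 °C for at least 48 hr. Viability was read as ATP luminescence.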
HT1080 IDH1KD tx: toxicity to HT-1080 IDH1 knockdown cells (counter line); HT-1080 IDH1 knockdown viability, ATP luminescence, 48 h; Potency, µM (top dose mostly 46.1 µM), actives largely listed as cytotoxic; 2% of 360,000 active
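After a 2 h attachment period, IDH1KD HT-1080 cells took pin-transferred compound for 48 h at 37 °C; ATP-based luminescence after 10 min room-temperature reagent incubation reported viability.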
IL-1B inflam inh: inhibitors of inflammasome signaling (IL-1 beta secretion); 4.7% of 360,000 active; activity change, % at 57.5 µM; AID 743279; THP-1 LPS/ATP IL-1B secretion, AlphaLISA, 16 h; active compounds read low; in the data active = activity change below about -50%; inconclusive = mostly about -30% to -49%
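THP-1 cells pretreated 1 hr with compounds (up to 57.5 uM final), then stimulated with LPS (250 ng/mL final) plus ATP (1.25 mM final); secreted IL-1B measured by AlphaLISA after 16 hr, decreased signal indicating inhibition.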
Hits are given with their value; ! = not active in a repeat; [ ] = remark or other dose. Unless noted, calls come from the whole dose curve; as a rule, active = well fitted curve in the direction sought with a large enough effect; inconclusive = small, poorly fitted or top-dose-only effect, or another doubt; inactive = no such curve, though single readings can be large; an effect the other way counts as inactive or inconclusive.

Cc1cccc(C#Cc2ccccc2)n1 was read as HT1080NT lethal inactive, 12-LOX inh inconclusive, TDP1 cell noCPT 30µM!, TDP1 cell CPT inconclusive, HT1080 IDH1KD tx inactive and IL-1B inflam inh inactive.
O=C(Nc1nccs1)c1ccc(Cl)c([N+](=O)[O-])c1 was read as HT1080NT lethal inactive, 12-LOX inh inactive, TDP1 cell noCPT inactive, TDP1 cell CPT inactive, HT1080 IDH1KD tx inactive and IL-1B inflam inh -69.
`COc1ccc2nc(COC(=O)c3cccs3)c(C(C)=O)[n+]([O-])c2c1` gave HT1080NT lethal inactive, 12-LOX inh 31.6µM, TDP1 cell noCPT inactive, TDP1 cell CPT inactive, HT1080 IDH1KD tx inactive and IL-1B inflam inh inactive.
`Cc1ccc(S(=O)(=O)N(C)C)cc1NC(=O)C(C)N(C)Cc1sccc1C` (stereo unspecified) gave HT1080NT lethal inactive, 12-LOX inh inactive, TDP1 cell noCPT 20.6µM, TDP1 cell CPT 18.4µM, HT1080 IDH1KD tx inactive and IL-1B inflam inh inconclusive.
For CCOC(=O)N1C2=NC(C(=O)OC)=C(C(=O)OC)[C@@H]3N(C)c4ccccc4[C@]23C[C@H]1C(=O)OC the results were HT1080NT lethal inactive, 12-LOX inh inconclusive, TDP1 cell noCPT 18µM, TDP1 cell CPT 16µM, HT1080 IDH1KD tx inactive and IL-1B inflam inh inactive.
Screening FC(F)(F)c1cccc(-c2noc(CSc3nc4ccccc4o3)n2)c1 returned 12-LOX inh inactive.
`CNc1nc2c(c(=O)[nH]c(=O)n2C)n1CCOc1ccccc1` gave 12-LOX inh inactive.
Cc1ccc(OCCC(=O)Nc2cc(S(=O)(=O)N3CCOCC3)ccc2N2CCCC2)cc1 was read as HT1080NT lethal inactive, 12-LOX inh inactive, TDP1 cell noCPT 14.6µM, TDP1 cell CPT inconclusive, HT1080 IDH1KD tx inactive and IL-1B inflam inh inconclusive.
CCOc1ccc(Nc2ncnc3c2cnn3Cc2ccccc2)cc1 was read as HT1080NT lethal inconclusive, 12-LOX inh inconclusive, TDP1 cell noCPT inactive, TDP1 cell CPT inconclusive, HT1080 IDH1KD tx inconclusive and IL-1B inflam inh inactive.
Screening CCC1CCc2sc(C(=O)NC3CC3)cc2C1 (stereo unspecified) returned 12-LOX inh inactive.
Screening Cc1csc(CNc2ncnc3ccc(-c4ccoc4)cc23)c1 returned 12-LOX inh inactive.
`O=[N+]([O-])c1ccc(Cl)c(/C=N/NC(=S)Nc2ccccc2)c1` gave HT1080NT lethal inconclusive, 12-LOX inh inactive, TDP1 cell noCPT 10µM, TDP1 cell CPT 11µM, HT1080 IDH1KD tx 4.5µM and IL-1B inflam inh inactive.
Screening CN(C)c1nc(N/N=C/c2ccccc2O)nc(Nc2ccc(F)cc2)n1 returned HT1080NT lethal inconclusive, 12-LOX inh inactive, TDP1 cell noCPT 0.58µM, TDP1 cell CPT 2.3µM, HT1080 IDH1KD tx 13µM and IL-1B inflam inh inactive.
Screening CN(C)Cc1cn([C@H]2CO[C@H]3[C@@H]2OC[C@@H]3NC(=O)NC2CCCCC2)nn1 returned 12-LOX inh inactive.
Cc1ccccc1OCc1n(CC(=O)OC2CC(C)CCC2C(C)C)c2ccccc2[n+]1C (stereo unspecified) was read as HT1080NT lethal 16µM, 12-LOX inh inconclusive, TDP1 cell noCPT 2.6µM, TDP1 cell CPT 10µM, HT1080 IDH1KD tx 7.3µM and IL-1B inflam inh -97!.
`Cn1c(=O)c2c(n3cnnc13)-c1ccccc1CC21CCCC1` gave HT1080NT lethal inactive, 12-LOX inh inactive, TDP1 cell noCPT 15µM, TDP1 cell CPT inconclusive, HT1080 IDH1KD tx inactive and IL-1B inflam inh inactive.
Screening Cn1c(=O)c2c(nc(N3CCCCC3)n2CC(O)CO)n(C)c1=O (stereo unspecified) returned 12-LOX inh inactive.
`O=C(NCC1(c2ccccc2)CCC1)c1cc2ccccc2oc1=O` gave 12-LOX inh inactive.
CC(=O)c1sc(C(C)(C)C)cc1NC(=O)/C=C/C(=O)O was read as HT1080NT lethal inactive, 12-LOX inh inactive, TDP1 cell noCPT inconclusive, TDP1 cell CPT inactive, HT1080 IDH1KD tx inactive and IL-1B inflam inh -96.
`Cc1ccc(CN2CCc3c(cc(C(=O)N4CCCN(C)CC4)n3C)C2)cc1` gave 12-LOX inh inactive.
For O=C(Nc1cc([N+](=O)[O-])ccc1N1CCOCC1)c1cccs1 the results were HT1080NT lethal inactive, 12-LOX inh inactive, TDP1 cell noCPT inactive, TDP1 cell CPT inactive, HT1080 IDH1KD tx inactive and IL-1B inflam inh inactive.
COc1ccc(COc2cc(-c3cccc(OC)c3)nc3ccc(N)cc23)cc1 was read as HT1080NT lethal 0.82µM, 12-LOX inh inactive, TDP1 cell noCPT 1.5µM, TDP1 cell CPT 1.5µM, HT1080 IDH1KD tx 2.1µM and IL-1B inflam inh inactive.
For CCc1nc(SCC(=O)Nc2ccc(N(C)C)cc2)c2ccccc2n1 the results were HT1080NT lethal inactive, 12-LOX inh inactive, TDP1 cell noCPT 14.6µM, TDP1 cell CPT inconclusive, HT1080 IDH1KD tx inactive and IL-1B inflam inh inconclusive.
`CCCn1c(N2CCN(C(=O)Nc3ccc(Cl)cc3)CC2)nc2ccccc21` gave HT1080NT lethal inactive, 12-LOX inh inactive, TDP1 cell noCPT 23.1µM, TDP1 cell CPT inconclusive, HT1080 IDH1KD tx inactive and IL-1B inflam inh inconclusive.
For CCCCn1c(C(C)NC(=O)CCC)nc2ccccc21 (stereo unspecified) the results were HT1080NT lethal inactive, 12-LOX inh inactive, TDP1 cell noCPT 18µM, TDP1 cell CPT inconclusive, HT1080 IDH1KD tx inactive and IL-1B inflam inh inactive.
C[N+]1(Cc2c(Cl)cccc2Cl)CCN(/C=C/C(=O)C(F)(F)F)CC1 was read as 12-LOX inh inactive.
`COc1ccc(NC(=O)CN2C(=O)C(C)Oc3ccc(C)cc32)cc1` (stereo unspecified) gave HT1080NT lethal inconclusive, 12-LOX inh inactive, TDP1 cell noCPT inactive, TDP1 cell CPT inactive, HT1080 IDH1KD tx 21µM and IL-1B inflam inh inactive.
Screening O=C1C=C(N2CCOCC2)c2cccc3cccc1c23 returned HT1080NT lethal inactive, 12-LOX inh inconclusive, TDP1 cell noCPT 15µM, TDP1 cell CPT inactive, HT1080 IDH1KD tx inactive and IL-1B inflam inh inactive.
COc1cccc(NC(=O)N(CCCN2CCOCC2)C(C)c2cc3ccccc3o2)c1 (stereo unspecified) was read as HT1080NT lethal 16µM, 12-LOX inh inactive, TDP1 cell noCPT inconclusive, TDP1 cell CPT inconclusive, HT1080 IDH1KD tx inactive and IL-1B inflam inh inactive.
Screening COC(=O)c1c(C)[nH]c(C(=O)C(C)OC(=O)c2cc(C)oc2C)c1C (stereo unspecified) returned HT1080NT lethal inactive, 12-LOX inh inactive, TDP1 cell noCPT 16µM, TDP1 cell CPT inconclusive, HT1080 IDH1KD tx inactive and IL-1B inflam inh inactive.
